According to PubChem BioAssay AID1159580 (chemical genetic matrix, 2015):
Among all 5,500 compounds or so, about 2,000 (36%) were called active. Inconclusive results (about 18%) are left out. Rule as the data show it: active = normalized growth mostly below about 0.91 (no sharp cut-off); inconclusive = no clear call, values can overlap the other calls; inactive = mostly above about 0.92. The list shows a part of the results.

Assay: chemical genetic growth profiling, strain panel (AID 1159580);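 also: tested at 20 µM; growth read once vehicle control cultures reached saturation at 30 °C; 1 = growth at the plate median or of vehicle wells; lower values mean less growth of the strain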
Conditions: S. cerevisiae deletion strains, growth OD

Measured: normalized growth

COc1ccccc1-c1cc(=O)c2cccc(OC)c2o1
inactive: locus YBR229C, strain ROT2, active compounds read low 0.972 | locus YCL029C, strain bik1, active compounds read low 0.987 | locus YDL035C, strain GPR1, active compounds read low 0.894 | locus YDL074C, strain BRE1, active compounds read low 0.824 | locus YDL101C, strain DUN1, active compounds read low 0.909 | locus YDL185W, strain tfp1, active compounds read low 0.986 | locus YDR101C, strain arx1, active compounds read low 0.928 | locus YDR162C, strain NBP2, active compounds read low 0.857 | locus YDR388W, active compounds read low 0.97 | locus YER110C, active compounds read low 1.01 | locus YER155C, strain BEM2, active compounds read low 0.93 | locus YGL078C, strain dbp3, active compounds read low 0.991 | locus YHR079C, strain IRE1 (second series), active compounds read low 0.993 | locus YHR094C, strain hxt1, active compounds read low 1 | locus YHR200W, strain rpn10, active compounds read low 0.939 | locus YIL073C, strain SPO22, active compounds read low 0.875 | locus YIL125W, strain kgd1, active compounds read low 0.989 | locus YIR030C, strain dcg1, active compounds read low 0.977 | locus YJL134W, strain LCB3, active compounds read low 0.974 | locus YJL168C, strain set2, active compounds read low 0.977 | locus YJL187C, strain SWE1 (second series), active compounds read low 0.885 | locus YJR043C, strain POL32, active compounds read low 0.864 | locus YKL009W, strain mrt4, active compounds read low 0.978 | locus YKL068W, active compounds read low 0.998 | locus YKL085W, strain MDH1 (second series), active compounds read low 0.977 | locus YKL085W, strain MDH1, active compounds read low 0.977 | locus YKL190W, strain CNB1, active compounds read low 0.938 | locus YLR039C, strain RIC1, active compounds read low 0.84 | locus YLR058C, strain SHM2, active compounds read low 0.911 | locus YLR102C, strain apc9, active compounds read low 1.01 | locus YLR262C, strain YPT6, active compounds read low 0.855 | locus YLR268W, strain sec22, active compounds read low 0.924 | locus YML016C, strain PPZ1, active compounds read low 0.956 | locus YML032C, strain rad52, active compounds read low 0.92 | locus YML124C, strain tub3, active compounds read low 0.972 | locus YMR078C, strain ctf18, active compounds read low 0.986 | locus YMR307W, strain GAS1, active compounds read low 0.843 | locus YNL067W, strain RPL9B, active compounds read low 0.896 | locus YNL153C, strain GIM3, active compounds read low 0.903 | locus YNL250W, strain rad50, active compounds read low 0.997 | locus YNL271C, strain bni1, active compounds read low 0.983 | locus YNL298W, strain CLA4, active compounds read low 0.963 | locus YNR052C, strain pop2, active compounds read low 0.964 | locus YOL012C, strain htz1 1.7 | locus YOR061W, strain CKA2, active compounds read low 0.976 | locus YOR069W, strain VPS5, active compounds read low 0.951 | locus YOR136W, strain idh2, active compounds read low 0.992 | locus YOR144C, strain elg1, active compounds read low 0.967 | locus YOR316C, strain cot1, active compounds read low 0.991 | locus YPL055C, strain LGE1, active compounds read low 0.826 | locus YPR119W, strain clb2, active compounds read low 1 | locus YPR141C, strain kar3, active compounds read low 1 | locus YPR163C, strain tif3, active compounds read low 0.924 | locus YPR167C, strain met16, active compounds read low 0.964 | strain wtn01, active compounds read low 0.918
active: locus YBR021W, strain FUR4, active compounds read low 0.795 | locus YDL134C, strain PPH21, active compounds read low 0.865 | locus YDL192W, strain arf1, active compounds read low 0.867 | locus YDR318W, strain mcm21, active compounds read low 0.915 | locus YDR502C, strain sam2, active compounds read low 0.906 | locus YEL061C, strain CIN8, active compounds read low 0.902 | locus YER167W, strain BCK2, active compounds read low 0.899 | locus YGL086W, strain mad1, active compounds read low 0.908 | locus YGL248W, strain PDE1, active compounds read low 0.865 | locus YGR135W, strain pre9, active compounds read low 0.869 | locus YGR229C, strain SMI1, active compounds read low 0.617 | locus YGR252W, strain gcn5, active compounds read low 0.714 | locus YHR030C, strain SLT2, active compounds read low 0.753 | locus YHR129C, strain ARP1, active compounds read low 0.882 | locus YIL066C, strain RNR3, active compounds read low 0.814 | locus YJL095W, strain BCK1, active compounds read low 0.562 | locus YKR001C, strain vps1, active compounds read low 0.855 | locus YLR330W, strain CHS5, active compounds read low 0.798 | locus YLR342W, strain FKS1 (second series), active compounds read low 0.732 | locus YLR371W, strain rom2, active compounds read low 0.839 | locus YLR418C, strain cdc73, active compounds read low 0.642 | locus YMR223W, strain ubp8, active compounds read low 0.886 | locus YNL233W, strain BNI4, active compounds read low 0.795 | locus YNL307C, strain MCK1, active compounds read low 0.758 | locus YOL147C, strain pex11, active compounds read low 0.924 | locus YOR184W, strain ser1, active compounds read low 0.758
